# Records with an inconclusive call do not appear. Active and inactive are the calls of the source. Rule for the calls: active = hit-call score of the fitted dose curve at least 0.9, where 1 is the maximum; inconclusive = response in the unintended direction; inactive = score below 0.9.
# Tests used:
# [1] = biological target: human Constitutive Androstane Receptor (CAR), NR1I3 (gene 9970) (UniProt Q14994); assay: NVS_NR_hCAR_Antagonist: NovaScreen (NVS) Nuclear Receptor Binding Assay for human Constitutive Androstane Receptor Antagonism (CAR) (AID 2283344)
# Outline: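 Single 25 uM duplicate primary screen, with concentration-series follow-up on actives. Cell-free binding format run in antagonist mode, TR-FRET signal taken 1 h post-dose; activity is signal loss relative to DMSO.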
# [2] = biological target: chimpanzee Androgen Receptor (AR), AR (gene 747460) (UniProt O97775); assay: NVS_NR_cAR: NovaScreen (NVS) Nuclear Receptor Binding Assay for chimpanzee Androgen Receptor (AR) (AID 2283346);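 note: radioligand displacement from AR measured by scintillation counting in a cell-free assay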
# Outline: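 Cell-free radioligand displacement using receptor protein extracted from Sf9/Sf21 cells; bound radioligand measured by scintillation counting 72 hours after chemical dosing. Loss of signal versus DMSO baseline indicates binding; primary screen single-concentration in duplicate at 25 uM, actives followed in concentration series.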
# [3] = biological target: Estrogen receptor (Homo sapiens) (UniProt P03372); assay: NVS_NR_hER: NovaScreen (NVS) Nuclear Receptor Binding Assay for human Estrogen Receptor (ER) (AID 2283348)
# Outline: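 Radiodetection of ligand displacement in a lysate-based, cell-free format using MCF7 extracts, read at 18 hours. Duplicate 25 uM primary testing, then concentration series for actives.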
# [4] = biological target: Estrogen receptor (Homo sapiens) (UniProt P03372); assay: OT_ER_ERaERa_1440: Odyssey Thera (OT) 24-hour HEK293T Protein-Complementation Assay for Estrogen Receptor-alpha/-alpha Homodimer (AID 2283349);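 note: hits raise fluorescence above DMSO for agonists and antagonists alike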
# Outline: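 Stably transfected HEK293T; ERα LBD homodimer PCA. 24 h dosing, fluorescence intensity read, gain-of-signal vs DMSO.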
# [5] = biological target: Estrogen receptor (Homo sapiens) (UniProt P03372); assay: OT_ER_ERaERa_0480: Odyssey Thera (OT) 8-hour HEK293T Protein-Complementation Assay for Estrogen Receptor-alpha/-alpha Homodimer (AID 2283351);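 note: rise in fluorescence from reassembled reporter fragments on ERα LBD homodimer in nucleus or whole cell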
# Outline: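 Read-out: fluorescence intensity rise relative to DMSO, nuclear for agonists, nuclear plus cytoplasmic for antagonists. Construct is the ERα LBD (aa 310-547) homodimer fragment-complementation pair, stably expressed in HEK293T; exposure 8 h.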
# [6] = NVS_IC_rCaBTZCHL: NovaScreen (NVS) Ion Channel Assay for Calcium Channel, Type L, Benzothiazepine Site (CaBTZCHL) (AID 2283337)
# Outline: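 Rat cortical membrane preparation, cell-free. Radioligand displaced by test chemical; 1.5 h incubation; filtration, scintillation count. DMSO = negative control/baseline. Primary: duplicate, 25 uM; secondary: concentration series.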
# [7] = tested on: guinea pig Histamine Receptor (H2), gene 100729734; assay: NVS_GPCR_gH2: NovaScreen (NVS) G Protein-Coupled Receptor Assay for guinea pig Histamine Receptor (H2) (AID 2283342)
# Outline: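 Guinea pig striatal membrane preparation with specific radioligand; bound counts measured by filtration and scintillation 1 h post-dosing, DMSO as baseline. Chemicals passing a 25 uM duplicate screen were titrated to a 50 uM maximum.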
# [8] = biological target: Estrogen receptor (Homo sapiens) + Estrogen receptor beta (Homo sapiens) (UniProt P03372+Q92731); assay: OT_ER_ERaERb_0480: Odyssey Thera (OT) 8-hour HEK293T Protein-Complementation Assay for Estrogen Receptor-alpha/-beta Heterodimer (AID 2283352)
# Outline: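 Compound added to HEK293T cells carrying split-reporter-tagged ER-alpha and ER-beta LBDs, incubated 8 hours, then imaged by laser scanning cytometer. Signal rise in nucleus, or nucleus and cytoplasm, over vehicle was fitted in the positive direction.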
# [9] = biological target: Androgen Receptor/SRC-1 Co-activator, AR (gene 367) (UniProt P10275); assay: OT_AR_ARSRC1_0960: Odyssey Thera (OT) 16-hour HEK293T Protein-Complementation Assay for Androgen Receptor/SRC-1 Co-activator (AID 2283353);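 note: actives raise the signal above DMSO so potency reflects increased AR and SRC-1 complex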
# Outline: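 Readout: 488 nm nuclear-to-cytoplasmic fluorescence ratio from imaging of at least 400 cells per image, 16 h post-dose. Reporter is Venus YFP complementation between AR and SRC-1 fusions, stably expressed in HEK293T; activity scored upward relative to DMSO.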
# [10] = biological target: Androgen Receptor/SRC-1 Co-activator, AR (gene 367) (UniProt P10275); assay: OT_AR_ARSRC1_0480: Odyssey Thera (OT) 8-hour HEK293T Protein-Complementation Assay for Androgen Receptor/SRC-1 Co-activator (AID 2283354);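 note: hits raise the complementation signal above DMSO so AC50 marks enhancers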
# Outline: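 After 8 h dosing, stably expressing HEK293T cells with split-Venus AR/SRC-1 fusions were imaged (488, 635nm). The 488nm N/C ratio per image gave the endpoint, analysed in the positive direction against DMSO.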
# [11] = biological target: Estrogen receptor beta (Homo sapiens) (UniProt Q92731); assay: OT_ER_ERbERb_0480: Odyssey Thera (OT) 8-hour HEK293T Protein-Complementation Assay for Estrogen Receptor-beta/-beta Homodimer (AID 2283357);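 note: active means signal gain over DMSO baseline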
# Outline: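 Fluorescence gain from complemented reporter fragments on ER-beta LBD homodimer in HEK293T was quantified against DMSO controls after 8 h treatment, fixation in 4% formaldehyde and Draq5 staining.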
# [12] = biological target: rat Glycine Receptor, Strychnine-sensitive (GlyRStrySens), Glra1 (gene 25674) (UniProt P07727); assay: NVS_LGIC_rGlyRStrySens: NovaScreen (NVS) Ligand-Gated Ion Channel Assay for rat Glycine Receptor, Strychnine-sensitive (GlyRStrySens) (AID 2283341)
# Outline: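 Radioligand displacement on rat spinal cord membranes, 1 hr, filter scintillation read-out. Single-concentration duplicate screen at 25 uM; chemicals meeting threshold (e.g., 30% inhibition) rerun in concentration-response up to 50 uM. Loss of binding fitted versus DMSO.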
# [13] = biological target: Bile acid receptor (Homo sapiens) (UniProt Q96RI1); assay: NVS_NR_hFXR_Antagonist: NovaScreen (NVS) Nuclear Receptor Binding Assay for human Farnesoid X Receptor Antagonism (FXR) (AID 2283350)
# Outline: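 Antagonist-format time-resolved FRET binding assay with extracted human receptor protein, read 1 hour after compound addition. Compounds first screened at 25 uM in duplicate, then actives tested in concentration series, with loss of signal relative to DMSO.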
# [14] = biological target: rat Mineralocorticoid Receptor (MR), Nr3c2 (gene 25672) (UniProt P22199); assay: NVS_NR_rMR: NovaScreen (NVS) Nuclear Receptor Binding Assay for rat Mineralocorticoid Receptor (MR) (AID 2283355)
# Outline: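 Single-concentration duplicate screen (25 uM) of radioligand binding in adrenalectomized rat brain supernatant; scintillation detection 24 h after dosing. Positive and negative controls ran on each plate, and confirmed actives went to concentration-response.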
# [15] = biological target: Retinoic acid receptor alpha (Homo sapiens) (UniProt P10276); assay: NVS_NR_hRAR_Antagonist: NovaScreen (NVS) Nuclear Receptor Binding Assay for human Retinoic Acid Alpha Receptor Antagonism (RAR) (AID 2283358)
# Outline: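 Chemicals were first tested in duplicate at 25 uM, then actives in concentration series, in a cell-free TR-FRET antagonist binding format. Measurements were taken 2 hours after dosing and loss of signal was evaluated against DMSO controls.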
# [16] = biological target: bovine Gamma-Aminobutyric Acid Type A Receptor Agonist (GABAR Agonist), GABRA1 (gene 780973) (UniProt P08219); assay: NVS_LGIC_bGABAR_Agonist: NovaScreen (NVS) Ligand-Gated Ion Channel Assay for bovine Gamma-Aminobutyric Acid Type A Receptor Agonist (GABAR Agonist) (AID 2283338)
# Outline: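 Radioligand binding to bovine cerebellar membranes in agonist format, read by filter-based scintillation counting after 1 h. Primary screen in duplicate at 25 uM, with actives followed in concentration series. Gain of signal versus DMSO.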
# [17] = biological target: rat Glutamate, MK-801 Agonist Site (GluNMDA_MK801), Grin1 (gene 24408) (UniProt P35439); assay: NVS_LGIC_rGluNMDA_MK801_Agonist: NovaScreen (NVS) Ligand-Gated Ion Channel Assay for rat Glutamate, MK-801 Agonist Site (GluNMDA_MK801) (AID 2283340)
# Outline: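 Rat forebrain membrane preparation; MK-801-site radioligand binding read by filtration and scintillation after 1.5 h. Single-point 25 uM duplicate screen, followed by singleton concentration series to 50 uM max; DMSO baseline.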
# [18] = biological target: bovine Estrogen Receptor (ER), ESR1 (gene 407238) (UniProt P49884); assay: NVS_NR_bER: NovaScreen (NVS) Nuclear Receptor Binding Assay for bovine Estrogen Receptor (ER) (AID 2283345);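 note: actives lower the bound radioligand count which means they displace the ER ligand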
# Outline: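 Displacement of a radioligand from estrogen receptor in bovine uterine membrane preparations; scintillation signal taken at 18 hours, DMSO as baseline. Single-concentration duplicates (25 uM) preceded concentration-response follow-up of actives.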
# NCBI gene 100848466 = assay: NVS_NR_bPR: NovaScreen (NVS) Nuclear Receptor Binding Assay for bovine Progextron Receptor (PR) (AID 2283343);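 for AC50: actives lower bound radioligand signal below DMSO meaning displacement of the label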
# Outline: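 Steps: bovine uterine membranes were dosed with chemical alongside radioligand, incubated 18 hours, then radiodetected by scintillation counting. Initial testing used 25 uM in duplicate; confirmed actives were rerun as concentration series.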
# [19] = biological target: Small conductance calcium-activated potassium channel protein 1 (Rattus norvegicus) (UniProt P70606); assay: NVS_IC_rKCaCh: NovaScreen (NVS) Ion Channel Assay for rat Potassium Channel, Ca2+ Act., VI (KCaCh) (AID 2283336)
# Outline: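 Filter-based scintillation counting of radioligand bound to rat forebrain membrane preparations, measured 1 h after compound addition. Primary screen used 25 uM in duplicate, with concentration-response follow-up; signal decrease relative to DMSO marks activity.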
# bovine Estrogen Receptor (ER), ESR1 (gene 407238), sequence (P49884 whole entry, looked up): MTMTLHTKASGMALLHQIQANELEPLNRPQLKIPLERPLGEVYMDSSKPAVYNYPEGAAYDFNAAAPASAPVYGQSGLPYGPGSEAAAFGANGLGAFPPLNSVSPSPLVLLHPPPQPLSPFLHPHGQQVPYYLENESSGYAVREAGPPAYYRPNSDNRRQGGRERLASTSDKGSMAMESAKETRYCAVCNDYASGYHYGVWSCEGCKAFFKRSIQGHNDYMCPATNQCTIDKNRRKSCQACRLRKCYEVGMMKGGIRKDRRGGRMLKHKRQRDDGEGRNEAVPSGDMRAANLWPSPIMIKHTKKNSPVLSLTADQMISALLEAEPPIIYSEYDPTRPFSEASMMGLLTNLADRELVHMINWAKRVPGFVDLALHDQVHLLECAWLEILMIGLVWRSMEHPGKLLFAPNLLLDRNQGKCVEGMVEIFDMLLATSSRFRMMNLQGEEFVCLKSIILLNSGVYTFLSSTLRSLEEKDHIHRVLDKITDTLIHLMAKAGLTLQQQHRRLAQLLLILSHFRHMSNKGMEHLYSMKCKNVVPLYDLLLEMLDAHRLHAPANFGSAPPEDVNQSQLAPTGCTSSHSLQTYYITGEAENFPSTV
# Bile acid receptor (Homo sapiens), sequence (Q96RI1 whole entry, looked up): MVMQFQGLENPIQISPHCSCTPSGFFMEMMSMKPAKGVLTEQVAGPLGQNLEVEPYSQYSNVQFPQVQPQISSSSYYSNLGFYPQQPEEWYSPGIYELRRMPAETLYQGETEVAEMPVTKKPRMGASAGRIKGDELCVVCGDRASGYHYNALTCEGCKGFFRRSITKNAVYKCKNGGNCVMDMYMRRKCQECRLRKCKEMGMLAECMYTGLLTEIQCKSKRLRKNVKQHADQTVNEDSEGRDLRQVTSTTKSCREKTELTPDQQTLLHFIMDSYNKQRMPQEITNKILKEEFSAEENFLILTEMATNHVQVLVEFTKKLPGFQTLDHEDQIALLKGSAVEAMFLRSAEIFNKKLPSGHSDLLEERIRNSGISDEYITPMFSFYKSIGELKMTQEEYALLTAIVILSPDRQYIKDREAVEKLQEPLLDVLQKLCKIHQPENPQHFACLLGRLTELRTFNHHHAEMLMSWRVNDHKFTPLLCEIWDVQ
# Retinoic acid receptor alpha (Homo sapiens), sequence (P10276 whole entry, looked up): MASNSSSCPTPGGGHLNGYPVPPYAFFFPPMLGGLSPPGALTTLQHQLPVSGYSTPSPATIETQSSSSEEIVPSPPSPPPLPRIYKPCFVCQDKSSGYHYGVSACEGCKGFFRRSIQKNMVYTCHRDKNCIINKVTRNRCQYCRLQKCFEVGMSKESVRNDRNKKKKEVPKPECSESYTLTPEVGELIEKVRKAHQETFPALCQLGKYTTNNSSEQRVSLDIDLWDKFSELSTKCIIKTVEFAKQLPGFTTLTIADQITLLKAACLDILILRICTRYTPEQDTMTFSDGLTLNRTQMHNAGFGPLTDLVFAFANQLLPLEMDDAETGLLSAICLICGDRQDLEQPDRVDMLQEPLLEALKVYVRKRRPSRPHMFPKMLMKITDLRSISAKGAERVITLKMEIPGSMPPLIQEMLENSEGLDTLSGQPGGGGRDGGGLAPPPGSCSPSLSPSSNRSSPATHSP
# chimpanzee Androgen Receptor (AR), AR (gene 747460), sequence (O97775 whole entry, looked up): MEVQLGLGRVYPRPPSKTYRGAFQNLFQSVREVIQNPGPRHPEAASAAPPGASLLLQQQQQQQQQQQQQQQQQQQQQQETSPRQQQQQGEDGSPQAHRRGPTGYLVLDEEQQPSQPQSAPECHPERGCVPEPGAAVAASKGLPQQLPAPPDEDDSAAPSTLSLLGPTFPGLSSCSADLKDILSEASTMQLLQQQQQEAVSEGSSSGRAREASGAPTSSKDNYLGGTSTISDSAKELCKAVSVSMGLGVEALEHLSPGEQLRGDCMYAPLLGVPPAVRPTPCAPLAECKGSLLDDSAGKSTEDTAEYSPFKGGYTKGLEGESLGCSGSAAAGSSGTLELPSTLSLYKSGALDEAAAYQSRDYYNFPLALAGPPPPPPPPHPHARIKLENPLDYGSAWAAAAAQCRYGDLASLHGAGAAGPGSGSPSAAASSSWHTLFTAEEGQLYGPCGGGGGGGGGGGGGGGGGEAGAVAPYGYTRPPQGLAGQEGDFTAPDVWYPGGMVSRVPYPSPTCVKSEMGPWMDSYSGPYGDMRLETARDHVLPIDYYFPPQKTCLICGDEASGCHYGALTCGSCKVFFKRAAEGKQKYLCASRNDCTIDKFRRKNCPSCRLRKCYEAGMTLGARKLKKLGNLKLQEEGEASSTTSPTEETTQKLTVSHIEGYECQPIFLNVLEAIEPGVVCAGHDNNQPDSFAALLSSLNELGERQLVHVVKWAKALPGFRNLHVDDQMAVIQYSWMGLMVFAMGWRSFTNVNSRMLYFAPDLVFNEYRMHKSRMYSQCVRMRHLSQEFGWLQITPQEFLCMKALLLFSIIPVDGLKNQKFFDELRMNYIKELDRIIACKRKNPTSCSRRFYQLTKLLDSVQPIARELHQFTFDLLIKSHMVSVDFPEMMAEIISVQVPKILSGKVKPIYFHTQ
# Estrogen receptor beta (Homo sapiens), sequence (Q92731 whole entry, looked up, the tested form may be a part): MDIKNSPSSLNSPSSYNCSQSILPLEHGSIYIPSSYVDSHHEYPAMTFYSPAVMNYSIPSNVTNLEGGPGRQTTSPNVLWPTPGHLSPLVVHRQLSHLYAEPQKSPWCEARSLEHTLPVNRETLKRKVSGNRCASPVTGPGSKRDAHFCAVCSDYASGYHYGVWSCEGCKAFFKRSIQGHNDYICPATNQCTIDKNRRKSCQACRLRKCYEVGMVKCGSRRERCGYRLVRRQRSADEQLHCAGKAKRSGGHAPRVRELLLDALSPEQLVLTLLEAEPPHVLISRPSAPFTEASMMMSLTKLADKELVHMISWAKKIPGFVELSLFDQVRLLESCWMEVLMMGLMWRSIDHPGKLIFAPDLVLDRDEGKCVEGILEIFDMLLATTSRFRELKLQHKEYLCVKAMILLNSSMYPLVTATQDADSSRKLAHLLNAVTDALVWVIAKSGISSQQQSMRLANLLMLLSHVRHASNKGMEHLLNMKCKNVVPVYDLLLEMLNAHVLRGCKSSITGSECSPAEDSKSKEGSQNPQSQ
# human Constitutive Androstane Receptor (CAR), NR1I3 (gene 9970), sequence (Q14994 whole entry, looked up): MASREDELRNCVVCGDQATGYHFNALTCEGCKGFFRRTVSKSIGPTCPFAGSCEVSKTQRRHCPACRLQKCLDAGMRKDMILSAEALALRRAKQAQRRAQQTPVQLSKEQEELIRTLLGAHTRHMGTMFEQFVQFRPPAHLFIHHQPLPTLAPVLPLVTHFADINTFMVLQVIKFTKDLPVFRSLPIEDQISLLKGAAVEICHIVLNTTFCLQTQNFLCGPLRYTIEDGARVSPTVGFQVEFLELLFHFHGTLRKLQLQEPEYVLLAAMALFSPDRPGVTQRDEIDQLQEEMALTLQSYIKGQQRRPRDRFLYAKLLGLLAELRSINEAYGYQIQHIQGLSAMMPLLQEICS
# Androgen Receptor/SRC-1 Co-activator, AR (gene 367), sequence (P10275 whole entry, looked up, the tested form may be a part): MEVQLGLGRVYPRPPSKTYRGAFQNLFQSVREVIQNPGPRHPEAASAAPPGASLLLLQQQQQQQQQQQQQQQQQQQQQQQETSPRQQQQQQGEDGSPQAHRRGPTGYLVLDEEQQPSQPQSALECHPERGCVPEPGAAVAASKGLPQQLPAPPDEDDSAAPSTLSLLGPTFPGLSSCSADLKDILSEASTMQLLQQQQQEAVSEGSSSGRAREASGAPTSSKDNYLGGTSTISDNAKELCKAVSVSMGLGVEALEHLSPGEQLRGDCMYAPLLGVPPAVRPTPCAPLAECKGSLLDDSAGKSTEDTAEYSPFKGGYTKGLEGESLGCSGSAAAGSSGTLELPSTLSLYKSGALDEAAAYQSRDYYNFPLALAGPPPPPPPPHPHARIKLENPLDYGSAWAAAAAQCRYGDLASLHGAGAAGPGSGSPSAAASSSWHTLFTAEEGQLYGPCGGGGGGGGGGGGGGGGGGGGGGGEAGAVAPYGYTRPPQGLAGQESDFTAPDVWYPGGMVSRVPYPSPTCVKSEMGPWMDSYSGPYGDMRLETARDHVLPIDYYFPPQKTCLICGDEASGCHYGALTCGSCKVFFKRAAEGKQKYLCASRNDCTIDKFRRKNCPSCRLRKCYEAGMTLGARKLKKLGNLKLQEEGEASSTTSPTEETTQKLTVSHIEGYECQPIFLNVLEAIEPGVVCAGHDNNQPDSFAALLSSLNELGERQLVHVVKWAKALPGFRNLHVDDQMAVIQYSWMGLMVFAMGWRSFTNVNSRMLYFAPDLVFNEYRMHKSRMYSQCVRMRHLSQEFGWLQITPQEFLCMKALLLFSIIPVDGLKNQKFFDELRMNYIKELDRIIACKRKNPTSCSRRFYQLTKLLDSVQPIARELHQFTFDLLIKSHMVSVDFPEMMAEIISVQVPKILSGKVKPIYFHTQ
# Estrogen receptor (Homo sapiens), sequence (P03372 whole entry, looked up, the tested form may be a part): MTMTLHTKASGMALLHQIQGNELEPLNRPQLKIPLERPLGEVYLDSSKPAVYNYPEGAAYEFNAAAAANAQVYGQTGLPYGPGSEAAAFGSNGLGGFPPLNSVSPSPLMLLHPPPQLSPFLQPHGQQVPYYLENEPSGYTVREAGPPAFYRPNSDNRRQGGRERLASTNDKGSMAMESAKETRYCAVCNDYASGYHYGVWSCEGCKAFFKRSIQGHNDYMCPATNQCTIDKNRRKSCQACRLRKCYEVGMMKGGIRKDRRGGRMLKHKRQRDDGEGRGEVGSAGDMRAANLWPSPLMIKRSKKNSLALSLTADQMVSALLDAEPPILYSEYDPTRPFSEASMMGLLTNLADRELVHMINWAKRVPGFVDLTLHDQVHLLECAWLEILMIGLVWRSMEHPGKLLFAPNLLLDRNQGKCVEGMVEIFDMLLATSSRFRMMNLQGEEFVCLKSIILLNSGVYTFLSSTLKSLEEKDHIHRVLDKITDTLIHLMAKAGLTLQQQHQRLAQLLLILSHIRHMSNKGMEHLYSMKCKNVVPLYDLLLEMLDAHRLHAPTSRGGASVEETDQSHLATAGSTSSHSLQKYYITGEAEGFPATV
smiles,measurement,setting,value
Cc1oc2c(NC(=O)c3c(Cl)cccc3Cl)cccc2c1C(C)(C)O,AC50,[1],34.6 µM (active)
same,outcome,[2],inactive
same,AC50,[3],13.6 µM (active)
same,outcome,[4],inactive
same,outcome,[5],inactive
Cc1occc1C(=O)Nc1ccc(C(=O)N2CCC(F)(F)/C(=C\C(=O)N3CCC(N4CCCCC4)CC3)c3ccccc32)cc1,AC50,[6],5.12 µM (active)
same,outcome,[7],inactive
same,outcome,[4],inactive
same,AC50,[5],27.7 µM (active)
same,AC50,[8],26.9 µM (active)
same,AC50,[9],32.3 µM (active)
same,outcome,[10],inactive
same,outcome,[11],inactive
CC(C)(C)c1csc(-c2cc3cc(OCc4ccccc4CC(=O)O)ccc3o2)n1,outcome,[1],inactive
same,outcome,[4],inactive
same,outcome,[5],inactive
same,outcome,[8],inactive
same,outcome,[11],inactive
O=C(O)Cc1cc(I)c(Oc2ccc(O)c(I)c2)c(I)c1,outcome,[12],inactive
same,AC50,[13],40.3 µM (active)
same,outcome,[14],inactive
same,outcome,[11],inactive
same,outcome,[15],inactive
Cc1cccc2ccccc12,outcome,[16],inactive
same,outcome,[4],inactive
same,outcome,[5],inactive
c1ccc(C[n+]2cccc3ccccc32)cc1,outcome,[17],inactive
same,AC50,[7],25 µM (active)
same,outcome,[18],inactive
same,outcome,[4],inactive
same,outcome,[5],inactive
same,outcome,[8],inactive
same,outcome,[11],inactive
CCCCCCCCOC(=O)c1cc(O)c(O)c(O)c1,outcome,NCBI gene 100848466,inactive
same,AC50,[18],36.7 µM (active)
same,outcome,[3],inactive
same,AC50,[4],14.4 µM (active)
same,AC50,[5],12.1 µM (active)
same,AC50,[8],11.9 µM (active)
same,AC50,[11],12.4 µM (active)
O=C1c2ccccc2C(=O)N1CCc1noc(-c2ccc(CN3CCCCCC3)s2)n1,AC50,[6],7.22 µM (active)
same,AC50,[7],8.06 µM (active)
same,outcome,[4],inactive
same,outcome,[5],inactive
CC(C)(C)c1cc(/C=C2\SC(N)=NC2=O)cc(C(C)(C)C)c1O,outcome,[18],inactive
same,AC50,[2],33.9 µM (active)
same,outcome,[3],inactive
same,outcome,[4],inactive
same,outcome,[5],inactive
COc1cccc([C@H](O)C2CCN(CCc3ccc(F)cc3)CC2)c1OC,AC50,[6],1.35 µM (active)
same,AC50,[7],13.1 µM (active)
same,outcome,[4],inactive
same,outcome,[5],inactive
same,outcome,[8],inactive
same,outcome,[11],inactive
CCN(CC)C(=O)c1cc(S(=O)(=O)Cc2ccccc2)c(N2CCC(c3ccccc3)CC2)cc1N(CC)CCN(C)C,AC50,[6],0.214 µM (active)
same,outcome,[16],inactive
same,AC50,[7],2.84 µM (active)
same,outcome,[1],inactive
same,AC50,[2],12.6 µM (active)
same,outcome,[4],inactive
same,AC50,[13],10.1 µM (active)
same,outcome,[5],inactive
same,outcome,[11],inactive
CCN(Cc1cccnc1)C(=O)c1cccc(Cl)c1[C@]1(C)C(=O)N(Cc2ccc(OC)cc2OC)c2ccc(Cl)cc21,outcome,[19],inactive
same,AC50,[6],12.6 µM (active)
same,AC50,[7],1.12 µM (active)
same,AC50,NCBI gene 100848466,2.77 µM (active)
same,outcome,[18],inactive
same,AC50,[2],18.3 µM (active)
same,AC50,[3],7.99 µM (active)
same,outcome,[4],inactive
same,outcome,[5],inactive
same,outcome,[8],inactive
same,AC50,[9],2.59 µM (active)
same,outcome,[10],inactive
same,outcome,[11],inactive
Cc1cc(F)ccc1-c1cc(N2CC[C@@H](O)[C@H]2CO)ncc1N(C)C(=O)C(C)(C)c1cc(C(F)(F)F)cc(C(F)(F)F)c1,outcome,[6],inactive
same,outcome,[7],inactive
same,AC50,NCBI gene 100848466,11.3 µM (active)
same,outcome,[3],inactive
same,outcome,[4],inactive
same,outcome,[13],inactive
same,outcome,[5],inactive
same,outcome,[8],inactive
same,AC50,[9],15.2 µM (active)
same,AC50,[10],23.6 µM (active)
same,outcome,[11],inactive
OC12N=C(c3ccccc3)SC1Cc1cc(Cl)ccc12 (stereo not given),outcome,[19],inactive
same,outcome,[18],inactive
same,outcome,[2],inactive
same,outcome,[4],inactive
same,outcome,[5],inactive
same,outcome,[8],inactive
same,outcome,[11],inactive

# Source: PubChem BioAssay (EPA / NIEHS)
